# LYPLA1 counter: LYPLA1 inhibitors, primary screen, counter-screen for PME1 inhibitor project, biochemical, fluorescence polarization, FP-Rh probe ABPP. Acyl-protein thioesterase 1 (Homo sapiens), O75608. recombinant LYPLA1. inhibition, % at 5.9 µM. actives 0.16% (n = 320,000);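 active means inhibition above the mean of all tested compounds plus 3 SD, set per campaign, cut at about 14% in these data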;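 further: inhibitors block serine hydrolase probe labeling of LYPLA1 so polarization falls; 0% = enzyme with DMSO and 100% = wells lacking LYPLA1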
# LYPLA2 counter: LYPLA2 inhibitors, primary screen, counter-screen for PME1 inhibitor project, biochemical, fluorescence polarization, FP-Rh probe ABPP; actives 0.38% (n = 320,000); inhibition, % at 5.9 µM; recombinant LYPLA2; Acyl-protein thioesterase 2 (Homo sapiens), O95372;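 active means inhibition above the screen-wide mean plus 3 SD, limit set per campaign, cut at about 26% in these data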;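 further: 0% = LYPLA2 with DMSO and 100% = wells lacking LYPLA2 enzyme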
# Target sequence (O95372 whole entry, looked up): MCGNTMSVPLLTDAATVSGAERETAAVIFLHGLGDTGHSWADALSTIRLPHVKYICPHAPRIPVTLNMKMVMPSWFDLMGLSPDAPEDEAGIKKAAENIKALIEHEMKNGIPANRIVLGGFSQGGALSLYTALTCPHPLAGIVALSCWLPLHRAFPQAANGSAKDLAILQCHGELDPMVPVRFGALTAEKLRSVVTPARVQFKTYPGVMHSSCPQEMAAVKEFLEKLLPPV
# Fam108B inh: mouse Fam108B serine hydrolase inhibitors, primary screen, counter-screen for RBBP9 inhibitor project, biochemical, fluorescence polarization; actives 0.33% (n = 300,000); AID 1947, 2009; inhibition, % at 9.51 µM; recombinant Fam108B, FP-Rh probe fluorescence polarization;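 active means inhibition above the screen mean inhibition plus 3 SD, computed separately per campaign, cut at about 18% in these data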;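 further: inhibitors lower polarization as less probe binds the enzyme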
# GSTO1 inh: inhibitors of recombinant GSTO1, primary screen, counter-screen for RBBP9 inhibitor project, biochemical, fluorescence polarization; activity-based probe fluorescence polarization; inhibition, % at 5.96 µM; AID 1974, 2009; Glutathione S-transferase omega-1 (Homo sapiens), P78417; actives 1.1% (n = 300,000);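 active means inhibition above the campaign mean inhibition plus 3 SD, cut at about 35% in these data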;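 further: 0% = GSTO1-1 with DMSO and 100% = wells lacking GSTO1-1 enzyme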
# Target sequence (P78417 whole entry, looked up): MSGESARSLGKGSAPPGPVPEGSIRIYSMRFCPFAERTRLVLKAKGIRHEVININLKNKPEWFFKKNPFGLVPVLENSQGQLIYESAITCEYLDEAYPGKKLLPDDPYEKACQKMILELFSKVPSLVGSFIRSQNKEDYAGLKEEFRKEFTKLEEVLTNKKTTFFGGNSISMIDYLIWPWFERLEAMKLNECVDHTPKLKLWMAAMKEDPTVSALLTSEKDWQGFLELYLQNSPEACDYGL
# PME-1 inh: PME-1 inhibitors via competitive probe labeling, primary screen, biochemical, fluorescence polarization, FP-Rh probe, HTS; Protein phosphatase methylesterase 1 (Homo sapiens), Q9Y570; recombinant PME-1; inhibition, % at 5.9 µM; actives 0.53% (n = 320,000); AID 2130, 2009;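 active means inhibition above the campaign mean of all compounds plus 3 SD, cut at about 26% in these data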;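 further: competitive labeling of PME-1 active site by serine hydrolase directed probe; 0% = PME-1 with DMSO and 100% = wells lacking PME-1 enzyme; inhibitors block probe labeling so polarization falls and inhibition rises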
# PAD4 FP inh: human PAD4 inhibitors, primary screen, biochemical, fluorescence polarization, 1536-well format; inhibition, % at 6.36 µM; actives 0.41% (n = 330,000); Protein-arginine deiminase type-4 (Homo sapiens), Q9UM07; recombinant PAD4, RCA probe fluorescence polarization; AID 485272, 2010;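 active means percent inhibition above a cutoff equal to the mean of all tested compounds plus 3 SD, cut at about 15% in these data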;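 further: 0% = PAD4 with RCA probe and DMSO and 100% = probe without PAD4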
# LYPLA2 conf: LYPLA2 inhibitors, retest, confirmation, counter-screen for PME1 inhibitor project, biochemical, fluorescence polarization, FP-Rh probe ABPP; shares compounds with LYPLA2 counter; recombinant LYPLA2; inhibition, % at 5.9 µM; actives 72% (n = 1,100);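 active means mean inhibition across replicates above the hit cutoff set in the primary screen, cut at about 26% in these data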;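 further: blocked labeling of the enzyme by serine hydrolase FP-Rh probe lowers polarization; 0% = enzyme with DMSO and 100% = wells lacking LYPLA2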
# LYPLA2 ABPP: LYPLA2 inhibitors in proteome, late-stage follow-up, gel-based competitive ABPP, fluorescence, assay provider; shares compounds with LYPLA2 counter; rhLYPLA2 in mouse brain proteome, gel ABPP FP-Rh; inhibition, % at 20 µM; actives 30% (n = 150); AID 652029, 2013;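 active means inhibition of LYPLA2 enzyme probe labeling above about 50%, limit read from the data; inactive means inhibition below that limit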;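 further: loss of FP-Rh probe labeling of the LYPLA2 gel band measured as band density; 0% = DMSO only control band and 100% = blank gel background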
# * hit, by the source's call; x = not tested or not shown. Compounds with a hit are over-represented: about 1.8% of the library has one in this group of screens.
SMILES,LYPLA1 counter,LYPLA2 counter,Fam108B inh,GSTO1 inh,PME-1 inh,PAD4 FP inh,LYPLA2 conf,LYPLA2 ABPP
COc1cc(C(=O)Oc2cccc(Nc3ncnc4ccccc34)c2)cc(OC)c1OC,-17.1,-24.3,-9.1,-3.8,-3.4,0.6,x,x
Cc1ccc(C)c(OC(=O)c2cccnc2Cl)c1C,-5.6,-3.8,-1.8,7.0,9.1,-1.5,x,x
CCN1CCc2c(sc(NC(=O)c3ccc(C(=O)c4ccccc4)cc3)c2C(N)=O)C1,-1.9,26.3*,1.2,-34.9,0.5,-5.2,24.9,x
COc1ccc(CCNC(=O)c2ccc3nc[nH]c3c2)cc1,1.9,6.0,2.5,1.4,3.2,-3.1,x,x
CNC(=S)N/N=C/c1c(Cl)cccc1Cl,-3.0,1.4,-1.6,6.4,-2.3,0.6,x,x
O=[N+]([O-])c1ccc(N2CCN(c3ccc([N+](=O)[O-])cc3CO)CC2)c(CO)c1,4.0,27.1*,-2.3,-4.7,-1.4,2.8,30.2*,x
O=C(O)C1CC=C(Cl)CC1C(=O)NC1CCCCC1 (centres undefined),-3.9,2.4,-3.5,-4.6,-4.1,-1.1,x,x
O=C(CSc1nc(-c2ccco2)cc(C(F)(F)F)n1)NCCN1CCOCC1,-1.7,-6.0,-0.4,-4.5,-2.1,0.5,x,x
Cc1ccc(NC(=O)/C(C#N)=N/Nc2ccc(C(=O)O)cc2)c(C)c1,-0.2,-4.2,-2.3,-3.9,-4.8,-1.4,x,x
Cc1cc(=O)oc2cc(Oc3ccc(C(N)=O)cc3[N+](=O)[O-])ccc12,3.6,33.1*,5.8,1.4,4.8,-1.9,26.3*,x
CCCCCCC[N+](CC)(CC)CCCCc1ccc(Cl)cc1,2.0,35.0*,4.0,-0.2,-2.6,-0.5,29.8*,x
Cc1cc(C)cc(C(=O)NC(=S)Nc2ccc(Cc3ccncc3)cc2)c1,-2.2,34.1*,-11.8,-13.8,-8.3,-2.3,41.3*,x
Cc1ncc([N+](=O)[O-])n1CC(=O)Nc1ccc(Br)cc1,3.1,45.9*,-1.5,3.6,5.0,3.1,38.5*,x
CON=Cc1ccc(N2CCN(C(=O)c3ccc(Cl)cc3Cl)CC2)c([N+](=O)[O-])c1,x,x,x,x,x,x,x,29.0
CN(C(=O)c1ccc(NC(=O)Cc2ccc(NC(=O)C3CCCN(C(=O)C4CCC4)C3)cc2)cc1)C1CC1 (centres undefined),4.5,65.9*,x,x,-2.3,-6.7,61.1*,41.0
Cc1ccc(N2C(=O)CSCC2=O)cc1,0.3,-5.6,-2.9,2.6,0.6,-1.2,x,x
CCCCCCCCNC(C)C(O)c1ccc(SC(C)C)cc1 (centres undefined),2.2,40.3*,5.7,1.6,3.0,-3.6,46.2*,x
Cc1nn(-c2ccccc2C(=O)O)c(=O)c2ccccc12,2.6,-0.9,-2.5,7.2,-7.3,-5.8,x,x
CNC(=O)COC(=O)c1ccc(Cl)c(S(=O)(=O)N2CCCC2)c1,3.3,27.5*,3.1,4.1,1.2,5.7,6.0,x
